# Assay outcomes deposited in PubChem by several laboratories.
# PP5 inh = blocks human protein phosphatase 5 activity; purified PP5c, OMFP substrate fluorescence; AID 1987; P53041; 0.18% of 320,000 active; inhibition, % at 6.7 µM;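 active = inhibition above the campaign's mean inhibition across all tested compounds plus 3 SD, cut at about 9.5% in these data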;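 also: 0% = DMSO only and 100% = 100 µM cantharidin control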
# Target sequence (P53041 whole entry, looked up): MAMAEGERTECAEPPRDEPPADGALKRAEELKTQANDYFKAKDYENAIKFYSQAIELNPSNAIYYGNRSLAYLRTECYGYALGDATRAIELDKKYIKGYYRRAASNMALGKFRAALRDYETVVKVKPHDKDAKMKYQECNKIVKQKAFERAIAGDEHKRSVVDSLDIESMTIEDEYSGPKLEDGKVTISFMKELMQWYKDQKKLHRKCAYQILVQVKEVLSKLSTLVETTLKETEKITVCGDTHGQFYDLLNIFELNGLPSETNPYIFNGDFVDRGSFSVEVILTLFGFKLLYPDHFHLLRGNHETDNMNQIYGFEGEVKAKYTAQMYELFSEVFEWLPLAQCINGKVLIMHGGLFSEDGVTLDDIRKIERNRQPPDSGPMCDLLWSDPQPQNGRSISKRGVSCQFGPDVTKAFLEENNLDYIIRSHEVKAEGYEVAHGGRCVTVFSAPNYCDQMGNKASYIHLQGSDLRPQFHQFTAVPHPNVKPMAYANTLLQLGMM
# PP1 inh = counter-screen for PP5 inhibitors: inhibitors of human PP1-alpha. P62136. AID 2235. inhibition, % at 6.7 µM. 0.9% of 320,000 active. purified PP1alpha, OMFP fluorescence;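 active = inhibition above the mean inhibition of all tested compounds plus 3 SD, computed separately for each screening campaign, cut at about 15% in these data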
# SKKanGAS inh = blocks kanamycin growth of S. pyogenes SKKanGAS strain. BacTiter-Glo, 6 h. inhibition, % at 7.5 µM. 1.3% of 300,000 active;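 active = mean replicate score, as percent of positive control median, at least 50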;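 also: strain carries kanamycin resistance gene driven by streptokinase promoter and grows in 40 µg/ml kanamycin; loss of luminescence reflects streptokinase promoter inhibition or plain growth inhibition; 0% = median of DMSO wells and 100% = positive control at its reference dose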
# Granule exo inh = lytic granule exocytosis inhibition | 0.66% of 360,000 active | AID 651702 | TALL-104 LAMP-1 surface exposure, flow cytometry; cells stimulated with thapsigargin and PMA | inhibition, % at 10 µM;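 active = inhibition above about 55%, limit read from the data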
# IDE cell activ = boosts human insulin-degrading enzyme activity in HEK cells; 0.073% of 340,000 active; activation, % at 5.96 µM; FAbeta-B cleavage, fluorescence polarization; 0% vehicle, 100% cell-free pure enzyme wells;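 active = activation above the mean of all tested compounds plus 3 SD, set per screening campaign, cut at about 17% in these data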
# IDE cell inh = inhibitors of human insulin-degrading enzyme in cells | P14735 | HEK cells, FAbetaB cleavage, fluorescence polarization | inhibition, % at 5.59 µM | 0.41% of 320,000 active | AID 434962;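 active = percent inhibition above the average of all tested compounds plus 3 SD, set per screening campaign, cut at about 16% in these data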;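 also: IDE supplied by intact live HEK cells; FP after avidin binding of uncleaved biotin substrate so inhibition keeps polarization high; 0% = DMSO wells and 100% = 60 µM reference IDE inhibitor Ii1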
# The depositor's hits bear a star; . = not tested or not shown; ! = not confirmed by another sample. Compounds with a hit are over-represented: about 2.8% of the library has one in this group of screens.
SMILES,PP5 inh,PP1 inh,SKKanGAS inh,Granule exo inh,IDE cell activ,IDE cell inh
Cc1ncc(CN2CCCC(C(=O)Nc3ccc(-c4cccc(F)c4)cc3)C2)n1C (centres undefined),2.0,0.1,-14.5,11.6,-2.2,2.3
CCCCn1c(NC(=O)c2ccccc2)c(C#N)c2nc3ccccc3nc21,.,.,.,13.7,-3.7,.
CC(C)n1c(SCC(=O)NC2CC2)nnc1-c1ccco1,1.3,-0.6,2.5,-5.6,-2.1,1.1
S=C(NCCSCc1ccc(Cl)cc1Cl)Nc1ccccc1,2.4,2.4,56.3*,4.0,1.0,1.4
COc1ccc(-c2cc(C(=O)Nc3cc(S(=O)(=O)N4CCOCC4)ccc3N3CCOCC3)c3ccccc3n2)cc1,1.5,-0.5,18.4,2.0,0.4,-6.7
CC(C)C(=O)NC(c1cccc([N+](=O)[O-])c1)c1ccc2cccnc2c1O (centres undefined),2.2,17.0*,23.9,1.6,-4.3,5.7
Cc1ccc2c(c1)C1C=CCC1C(C(=O)O)N2 (centres undefined),-0.1,20.3*,-0.2,.,.,-1.8
C[C@@]12CCC=C[C@H]1[C@H](c1ccc3ccccc3c1Br)N(Cc1ccccc1)C2=O,.,.,74.6*,1.7,5.9,6.2
CCCSC1=C(C#N)C(c2cccs2)CC(=O)N1 (centres undefined),-1.6,-5.5,11.3,89.7*,2.9,-4.7
CCN(CC(=O)NC(C)(C)C)C(=O)COc1c(Cl)cc(Cl)c2ccc(C)nc12,1.7,-1.2,86.8*,13.5,4.6,1.0
COCc1cc(Sc2c(Cl)cccc2Cl)nc(-c2ccccc2)n1,1.6,-3.6,66.5*,-0.1,-1.3,1.3
N#C/C(=C\c1cc(Cl)cc(Cl)c1O)C(=O)NC1CCCCC1,1.0,2.7,6.0,0.0,4.2,4.1
CCCCN1C(=O)/C(=C/C=C2\Oc3ccccc3N2CC)SC1=S,.,.,0.8,0.1,-149.5,.
Clc1cccc(/C(Cc2nc3ccccc3[nH]2)=N\Nc2ccccc2)c1,6.0,2.4,92.7*,-2.6,2.2,5.5
CC(C)/C=C/C(=O)N1CCCC(N2CCN(c3ccccc3F)CC2)C1 (centres undefined),2.0,-1.2,0.0,0.3,0.9,1.5
Cc1nnc(SCC2=C(C(=O)O)N3C(=O)C(NC(=O)Cc4ccccc4)C3SC2)s1 (centres undefined),0.4,4.7,.,0.7,-5.4,-0.8
Cc1ccc(C(=O)n2c3ccccc3c3ccccc32)cc1,-0.1,2.1,67.0*,-8.5,0.1,-1.2
O=C(NN1C(=O)c2ccccc2C1=O)C1C2CCCCC21 (centres undefined),4.5,0.6,3.8,-1.3,3.8,1.4
CC(C)CNC(=O)CSc1ccc(S(=O)(=O)N2CCN(C)CC2)cn1,1.3,-1.7,.,-1.5,0.0,3.0
COc1ccc(C(C)(NC(C)=O)c2nc(-c3cccc(NC(C)=O)c3)cs2)cc1 (centres undefined),.,.,.,-1.5,.,.
COc1ccc(C=Cc2ccc3ccccc3n2)c(OC)c1,.,.,.,2.5,.,.
COc1ccc(C(=O)NCCCn2nc(C)cc2C)cc1S(=O)(=O)N1CCOCC1,.,.,.,0.1,3.1,.
COc1cc(/C=C2\SC(=O)N(CCN)C2=O)ccc1OS(=O)(=O)c1cc(C)ccc1C,.,.,3.6,72.7*,-7.9,.
Cc1ccc(NS(=O)(=O)c2ccc(Cl)c(NC(=S)NC(=O)C3CCCCC3)c2)cc1Cl,3.9,4.8,84.0*,16.4,2.9,0.0
O=C1C=C(c2ccc(-c3ccccc3)cc2)C[C@@H](c2ccc3c(c2)OCO3)C1,-1.2,-8.9,.,18.1,42.7*,0.6
SMILES,PP5 inh,PP1 inh,SKKanGAS inh,Granule exo inh,IDE cell activ,IDE cell inh
Nc1ccc2nc(-c3cc(Cl)c(N)c(Cl)c3)[nH]c2c1,1.8,1.0,63.3*,0.4,-3.6,2.3
COCCN1C(=O)N[C@@H](c2cccc(C(F)(F)F)c2)[C@@H](C(=O)OC)[C@H]1C,2.4,-3.0,11.4,-9.1,3.9,2.4
O=C(Nc1ccc(Br)cc1C(=O)O)c1ccc2c(c1)C(=O)N(Cc1ccccc1)C2=O,-0.9,4.7,76.0*,-0.5,-1.1,-0.4
N#Cc1ccc(-c2csc(NC(=O)c3ccc(N4C(=O)CCC4=O)cc3)n2)cc1,-1.2,-0.8,4.2,-6.8,2.6,-5.1
O=C1/C(=C/c2ccc(N3CCOCC3)o2)SC(=Nc2ccccc2)N1CCc1c[nH]c2ccccc12,4.6,34.4*,24.5,75.2*,-50.5,11.1
CCn1cc(C(=O)OCC(=O)c2cc(C)n(-c3cccc(C(F)(F)F)c3)c2C)c(=O)c2ccc(C)nc21,4.3,3.8,58.7*,0.6,5.8,-7.2
Cc1nonc1C1CCCN1C(=O)c1cc(COc2ccc(F)cc2Cl)on1 (centres undefined),2.2,1.8,1.7,-3.8,-4.2,2.5
N#CC(C#N)=C1C=C2C=C(N3CCOCC3)CCC2CC1 (centres undefined),.,.,-0.9,5.0,58.4*,.
CC(C)c1ccc(O)c(NC(=S)NC(=O)c2ccc3c(c2)OCO3)c1,7.6,3.9,60.3*,0.5,4.9,3.1
O=C1C=C(Nc2ccccc2O)c2ccccc2C1=O,3.6,2.0,51.5*,8.1,0.5,0.2
O=C1C[C@@H](c2ccccc2)Oc2cc(O)cc(O)c21,0.1,-4.2,1.5,12.4,2.9,1.1
Cc1cc([N+](=O)[O-])nn1Cc1ccc(C(=O)N/N=C/c2ccc(O)cc2O)cc1,-3.4,16.4*,1.7,-2.5,0.2,-1.3
O=C(NC1CCCc2ccccc21)c1cccc(S(=O)(=O)N2CCN(c3ccccc3)CC2)c1 (centres undefined),4.6,15.4*,4.3,-2.6,1.0,1.3
O=C(O)c1cccc(N/N=C/C2=C(Cl)c3cc(Cl)ccc3SC2)c1,.,.,106.0*,0.0,-6.1,.
CCC(=O)Nc1c(C#N)c2nc3ccccc3nc2n1-c1ccc(C)cc1,.,.,.,3.3,6.0,.
CC(C)C1C(c2ccccc2)N(C)C(c2ccccc2)CC1(O)c1ccccc1 (centres undefined),6.3,0.2,88.3*,12.0,-0.5,5.9
C=CCN1C(=O)c2cccc3c(Br)ccc(c23)C1=O,-0.4,-1.4,-8.5,-4.2,2.3,1.5
C=CCN1C(=O)c2ccc(C(=O)Nc3ccccn3)cc2C1=O,-0.7,-2.4,14.1,-7.2,6.8,-0.5
CCn1cnc2cc(NS(=O)(=O)c3ccc(OC)c(OC)c3)ccc21,0.9,-3.9,1.2,10.8,-1.0,0.8
Cc1ccc(S(=O)(=O)N2CCOCC2)cc1C(=O)OCCOc1cccc(Cl)c1,-0.1,-2.3,-3.8,3.6,2.5,-4.4
COC(=O)[C@H]1[C@H](CCc2ccccc2)NC(=O)N(Cc2ccccc2)[C@@H]1C,0.7,-0.9,72.8*,0.4,-1.2,-1.0
CCN(CC)C(=O)Cn1cnc2sc(C(=O)Nc3cc(OC)c(OC)c(OC)c3)c(C)c2c1=O,6.1,15.2*,7.3,-3.1,0.6,-1.8
CC(C)(C)OC(=O)NCc1ccc(CNC(=O)c2nc[nH]c2C(=O)N2CCN(C(=O)OC(C)(C)C)CC2)cc1,0.4,-3.7,.,-7.6,-5.3,6.1
CCSc1nsc(NC(=O)Nc2cccc(F)c2)n1,-1.3,14.2,66.1*,23.3,5.5,12.8
O=C(NCCO)Nc1ccc2nc(-c3ccco3)c(-c3ccco3)nc2c1,-1.5,46.9*,.,.,.,-1.6
O=C1CC2(CCCCC2)CC(=O)N1CCc1ccccc1,.,.,.,-1.7,5.8,.
